Cardio protect = modulators protecting cardiomyocytes from myocardial damage | H9c2 cardiomyocytes, H2O2 injury protection, ATPLite, 2 h | protection from H2O2 cell death, % at 20 µM | 0.63% of 360,000 active | AID 588492;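 active means compounds giving at least 50% protection of heart cells from peroxide-induced death in the single-dose screen, raw or plate-pattern-corrected value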;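 further: 0% = DMSO wells with peroxide and 100% = DMSO wells without peroxide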
V-ATPase pHluor = alters yeast V-ATPase proton transport. S. cerevisiae, pHLuorin cytosolic pH fluorescence. response, % at 10 µM. 0.37% of 350,000 active; in the data active means response mostly above about 7.3%, no sharp cut-off; inactive means mostly below about 5.4%; further: actives read high
MIN6 prolif-1 = MIN6 beta-cell proliferation induction | MIN6 cells proliferation, ATPlite luminescence, 48 h; cells starved in 0.2% serum; 100% = growth in 10% serum | proliferation, % at 10 µM | 0.29% of 330,000 active | AID 2380;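 active means compounds whose signal lies at least 3.5 SD above the mean of all wells on their plate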;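 further: 0% = DMSO-treated cells in low-serum medium and 100% = 10% serum control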
pCIP destab = lowers stability of the mouse p/CIP coactivator protein. F442A p/CIP-EGFP cells, EGFP fluorescence, 16 h. decrease of EGFP signal, % at 10 µM. 0.01% of 290,000 active. AID 1984;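 active means EGFP signal decrease of at least 30% at 10 µM or well 3 SD below plate mean, unless failing retest; inactive means the rest, including hits failing retest or dose response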
Yeast superoxide = yeast age-related superoxide inhibition as caloric restriction mimetic. S. cerevisiae aged cells, superoxide DHE fluorescence; stronger effect = lower value. superoxide response (% of plate mean), % at 10 µM. 0.18% of 330,000 active. AID 2690;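 active means superoxide response under a set limit, about three screen SD below normal, cut at about 65% in these data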;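 further: yeast aged for seven days with compound at 30 °C before DHE staining; 100% = average MFI of all compound-treated wells on the plate with controls excluded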
HSV replic up = HSV replication enhancement; HSV replication augmentation in cells, fold increase; maximum fold increase; 0.005% of 220,000 active; in the data active means maximum fold increase above about 1.5; tested in PC3 cells
MIN6 prolif-2 = MIN6 beta-cell replication induction, confirmed | shares compounds with MIN6 prolif-1 | MIN6 beta-cell proliferation, ATPlite luminescence, 48 h; cells kept in 0.2% serum; scaled between 0.2% and 10% serum | proliferation increase, % at 50 µM | 920 tested, under 10 active | AID 463095;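 active means proliferation increase above 40% at any of the four tested concentrations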
Starred values were filed as active, the others as inactive; i = inactive; / = no result shown. Sampled rows, rich in hits. Any-hit rate of the full collection: about 1.4%.

SMILES	Cardio protect	V-ATPase pHluor	MIN6 prolif-1	pCIP destab	Yeast superoxide	HSV replic up	MIN6 prolif-2
N#Cc1ccc(OCC(=O)NCC2COc3ccccc3O2)cc1 (configuration not stated)	-2.3	1.4	11.3*	/	99.5	/	-0.8
O=C(Nc1ccc(S(=O)(=O)O)cc1)c1ccc2c(c1)S(=O)(=O)c1ccccc1C2=O	2.9	-0.2	13.6*	/	99.3	i	-1.1
CCOc1ccc2cc(/C=C/C(=O)c3ccco3)c(Cl)nc2c1	13.3	-3.7	-5.4	-2.0	97.1	/	/
Cc1ccc(C(C(=O)NC2CCCCC2)N(CC2CCCO2)C(=O)CNC(=O)c2ccco2)cc1 (configuration not stated)	1.6	-1.2	5.5*	-12.7	88.5	i	-0.9
COc1ccc(/C=C/C(=O)c2ccccc2)cc1Cn1nnc2ccccc21	-6.9	0.6	0.0	-1.3	91.1	i	/
CCc1cc(C(=O)NNC(=O)CCN2CCN(c3ccccc3)CC2)sc1C	2.2	2.0	12.9*	-3.3	105.3	/	-3.4
CC(Cc1cccnc1)NC(=O)c1ccccc1OC1CCN(S(C)(=O)=O)CC1 (configuration not stated)	8.1	-3.2	0.5	-14.3	102.3	i	/
COc1ccc(N(CC(=O)NCCc2ccccc2)C(=O)c2csnn2)cc1OC	-0.5	-3.7	6.2*	4.0	86.4	/	0.5
CO/N=C(/c1nonc1N)N1CCN(c2ccc([N+](=O)[O-])cc2)CC1	-10.3	-1.0	10.8*	-1.5	91.7	i	2.4
CC(C)CC1C(=O)N(Cc2cn(CC3CCCCC3)nn2)CCS(=O)(=O)N1Cc1ccc(-c2cccc(CO)c2)cc1 (configuration not stated)	-2.5	-0.2	/	/	/	/	/
C=CCNc1nc(N)c([N+](=O)[O-])c(NCc2ccccc2)n1	-21.7	-0.3	8.3*	-23.9	104.2	/	2.4
CCOc1ccc(NS(=O)(=O)c2ccc3[nH]c(=O)cc(C(=O)O)c3c2)cc1	-0.2	/	-2.0	-4.6	84.8	i	/
S=c1[nH]ncn1NCc1ccc(Cl)cc1Cl	4.6	-0.8	-4.2	-0.2	101.3	i	/
COc1cc(OC)cc(C(=O)NNC(=S)NCc2ccco2)c1	3.7	1.1	-0.3	-0.7	94.1	i	/
CCc1ccc(OCc2ccc(C(=O)NCc3ccccn3)o2)cc1	-6.1	2.4	-2.9	-7.9	103.8	i	/
CCCCn1c(SCC(=O)c2cc(OC)ccc2OC)nc2cc(S(N)(=O)=O)ccc21	2.3	2.3	0.0*	3.6	99.2	i	5.8
CCOCCCn1c(C)nc2c(c1=O)c1nc3ccccc3nc1n2CCC1=CCCCC1	-11.0	-3.3	-6.1	-6.0	114.1	i	/
Cc1ccc(S(=O)(=O)N(C(=O)c2ccncc2)c2ccc(OC(=O)c3ccncc3)cc2)c(C)c1	32.1	-0.3	0.0	-2.6	133.5	i	/
Cc1ccc(C2=NNC(C(O)C(O)C(O)CO)S2)cc1 (configuration not stated)	-2.6	5.8	5.8*	-13.7	103.9	i	0.5
Cc1ccc(-c2cn(-c3ccccc3)c(SCC(N)=O)n2)cc1C	-1.5	-2.1	7.6*	-14.6	105.3	/	-6.3
S=C(NCCCn1ccnc1)Nc1cccc(Cl)c1	-5.7	0.2	-1.5	-3.0	92.2	i	/
CCOCCCNc1nc(=S)[nH]c2cc(OC)c(OC)cc12	4.9	1.9	7.2*	-7.4	109.8	i	-0.3
CCCn1c(=O)c2c(nc3n2CCCN3Cc2ccccc2)n(C)c1=O	-2.7	-4.1	-3.3	-5.0	92.8	/	/
O=C(N/N=C/c1cc2c(cc1Cl)OCO2)c1cccc(Br)c1	-6.8	-0.9	11.3*	3.1	110.2	/	-1.7
COc1ccc(CNC(C)C2COc3ccccc3O2)c(OC)c1 (configuration not stated)	2.3	4.8	1.7	-8.2	89.3	i	/
SMILES	Cardio protect	V-ATPase pHluor	MIN6 prolif-1	pCIP destab	Yeast superoxide	HSV replic up	MIN6 prolif-2
COc1ccc(C(=O)CN2C(=O)c3ccccc3C2=O)cc1	0.1	-0.7	0.4	-8.5	106.3	i	/
Cc1c(N=C2NC(=O)/C(=C/c3ccc(O)cc3)S2)c(=O)n(-c2ccccc2)n1C	9.1	-3.0	4.4*	-4.4	101.8	i	-2.2
COc1ccc(-c2c(C(C)=O)c(C)nc3sc4c(c23)NC(c2ccccc2)NC4=O)cc1 (configuration not stated)	4.0	-61.7	-1.4	-13.7	97.8	i	/
Cc1cc(C(=O)CCC(=O)N(C)CC(=O)Nc2ccc(OC(F)(F)F)cc2)c(C)s1	-6.2	-0.8	-1.0	/	/	/	/
O=C(COC(=O)c1cnccn1)NCc1ccc2c(c1)OCO2	16.9	0.3	-4.3	7.3	96.1	i	/
CC1(C(=O)NS(=O)(=O)c2cccc(Cl)c2)CCN1C(=O)C1(c2ccc(Cl)cc2)CCC1 (configuration not stated)	-1.2	/	/	/	/	/	/
COc1ccc(N2C(=NC(=O)C3CCCCC3)SC3CS(=O)(=O)CC32)cc1OC (configuration not stated)	-1.5	8.6	2.4	3.4	79.3	/	/
CC(=O)N1N=C(c2ccc(Cl)cc2)OC12CCCC2	4.6	1.3	7.3*	-11.5	108.0	i	-2.3
COc1ccc(N(CC(=O)N/N=C/c2ccc(C(=O)O)cc2)S(=O)(=O)c2ccc(NC(C)=O)cc2)cc1	-2.7	-1.6	-1.3	1.3	108.4	/	/
COC(=O)N1C(=O)[C@@](CC(C)C)(c2ccccc2)N1C(=O)OC	/	/	17.2*	-5.8	112.0	/	-6.3
Cc1ccccc1C(=O)OCC(=O)NCC1COc2ccccc2O1 (configuration not stated)	-1.4	7.3	11.9*	/	/	/	-4.8
Cc1ccc2[nH]c(=O)c(CN(CC3CCCO3)S(=O)(=O)c3c(C)ccc4nsnc34)cc2c1 (configuration not stated)	34.2	1.9	-4.1	-28.1	99.8	i	/
COc1ccccc1NC(=O)C1CC(O)CN1C(=O)Oc1ccccc1 (configuration not stated)	4.6	-2.8	3.2	-11.8	102.7	/	/
Cc1cccc(-c2c3c(=O)n(C)c(=O)n(C)c3c3cccnn23)c1	4.6	-2.6	9.0*	-11.9	84.1	i	-2.4
COc1cccc(C2NC(=O)NC(C)=C2C(=O)Nc2ccc(C)cc2)c1OC (configuration not stated)	4.2	6.6	5.4*	-2.3	92.7	i	1.2
Cc1ccc(NC(=O)c2cc(S(=O)(=O)N3CCOCC3)cn2C)cc1Cl	-2.8	1.2	-0.3	-3.1	84.5	/	/
C=CCN1C(=O)c2ccc(C(=O)N(C)CC(=O)Nc3cccc(F)c3)cc2C1=O	3.4	4.4	-2.3	1.9	90.7	/	/
CC1CC(C)CN(C(=O)c2cc(S(=O)(=O)N3CCCCC3)ccc2Cl)C1 (configuration not stated)	-2.7	-0.6	14.0*	/	96.9	/	-4.9
CCOc1ccccc1N(CC(=O)NCCc1ccc(OC)c(OC)c1)S(=O)(=O)c1ccccc1	2.2	6.7	7.1*	-7.5	85.8	/	-0.8
CCC(C)N(C(=O)COC(=O)CCc1c[nH]c2ccccc12)C1CCS(=O)(=O)C1 (configuration not stated)	-8.3	-1.9	-1.2	16.4	80.4	/	/

Screening data: PubChem, several laboratories
